The values that follow come from PubChem BioAssay (NCI).

Compounds without any hit were thinned out: in the full panel of roughly 83,000, 20% have a hit.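 Testing used 96-well plates and a 48-hour single-concentration exposure. Example: -40 means 40% of the starting cells died.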 A number with no mark means an inactive call. Calls of active or inactive are those of the source. The calls were made as follows: active = growth percent below 10; inactive = the rest.

Among the test systems are HCT-15 colon; SNB-75 CNS; SNB-19 CNS; U251 CNS; PC-3 prostate; SK-MEL-5 melanoma; UACC-62 melanoma; LOX IMVI melanoma; SK-MEL-28 melanoma; SK-MEL-2 melanoma; EKVX NSCLC; SN12C renal; UO-31 renal; TK-10 renal; ACHN renal; CAKI-1 renal; A498 renal; CCRF-CEM leukemia; MOLT-4 leukemia.
Common to all, as to assay: NCI-60 one-dose screen, 48 h (100 = growth as untreated, 0 = no growth, -100 = all killed)
What all share (settings): 10 µM unless noted

As for `C#Cc1cc(OC)c(C(=O)Nc2ccc(F)cc2C(=O)Nc2cccc(S(=O)(=O)C(F)(F)F)c2)cn1`, the growth in the assay with HCT-15 colon is -8.48% (active); in the assay on SNB-75 CNS, -80.4% (active); in the assay on SNB-19 CNS, 17.6%; with U251 CNS, 0.45% (active); in the assay with PC-3 prostate it was 4.89% (active); in the assay on SK-MEL-5 melanoma, -49% (active). Besides, the growth in the assay on UACC-62 melanoma was 18.8%; with LOX IMVI melanoma, -82.1% (active); in the assay on SK-MEL-28 melanoma it was 50%; in the assay on SK-MEL-2 melanoma, 45.1%; with EKVX NSCLC, 13.9%; in the assay with SN12C renal it was 17.1%. The growth is -85.1% (active) with UO-31 renal; 66.6% in the assay on TK-10 renal; -57.4% (active) with ACHN renal; -11.4% (active) in the assay with CAKI-1 renal; -18.2% (active) in the assay with A498 renal; -23.5% (active) with CCRF-CEM leukemia. The growth with MOLT-4 leukemia was -32.9% (active).

`Cc1ccc(C(=O)CSc2nc3ccccc3c(=O)n2C)cc1`: the growth in the assay on HCT-15 colon was 94.5%; in the assay with SNB-75 CNS, 75.5%; in the assay on SNB-19 CNS it was 94.9%; in the assay with U251 CNS, 94.6%; with PC-3 prostate, 88.5%; in the assay with SK-MEL-5 melanoma, 81.4%. For the same molecule, the growth is 70.3% in the assay with UACC-62 melanoma; 93% with LOX IMVI melanoma; 101% in the assay with SK-MEL-28 melanoma; 95.7% in the assay with SK-MEL-2 melanoma; 71.5% in the assay on EKVX NSCLC; 94.2% with SN12C renal. For the same molecule, the growth was 56.6% in the assay with UO-31 renal; 134% with TK-10 renal; 83.7% in the assay on ACHN renal; 72.7% in the assay on CAKI-1 renal; 99.8% in the assay with A498 renal; 83.6% in the assay on CCRF-CEM leukemia. Also, the growth with MOLT-4 leukemia was 88%.

`COc1ccc(-c2cc(-c3ccc(N(C)C)cc3)n3c(n2)nc2ccccc23)cc1`: the growth was 50.7% with HCT-15 colon; 95.2% with SNB-75 CNS; 67.2% in the assay with SNB-19 CNS; 40.5% with U251 CNS; 28.1% in the assay with PC-3 prostate; 3.05% (active) with SK-MEL-5 melanoma. For the same molecule, the growth in the assay with UACC-62 melanoma is 48.2%; in the assay on LOX IMVI melanoma it was 66.3%; with SK-MEL-28 melanoma, 77%; in the assay on SK-MEL-2 melanoma it was -3.8% (active); in the assay with EKVX NSCLC, 56.5%; with SN12C renal, 64.7%. Also, the growth in the assay with UO-31 renal is 35.2%; in the assay on TK-10 renal, 40.9%; with ACHN renal, 63.7%; in the assay with CAKI-1 renal, 61.2%; with A498 renal, 51.8%; in the assay with CCRF-CEM leukemia, 24%. In addition, the growth in the assay with MOLT-4 leukemia was 13.8%.

Take `Cc1ccc(C(=O)Nc2ccc(CNCCN3CCOCC3)c(C(F)(F)F)c2)cc1C#Cc1cnc2cccnn12`: the growth in the assay with HCT-15 colon was 7.26% (active); in the assay with SNB-75 CNS, -18% (active); in the assay on SNB-19 CNS, 36.6%; with U251 CNS, 6.06% (active); with PC-3 prostate it was 19.3%; in the assay on SK-MEL-5 melanoma it was -85.9% (active). In addition, the growth is 15.1% in the assay on UACC-62 melanoma; -85.6% (active) in the assay with LOX IMVI melanoma; -6.46% (active) with SK-MEL-28 melanoma; -7.32% (active) in the assay on SK-MEL-2 melanoma; 41.2% in the assay on EKVX NSCLC; 26.5% in the assay on SN12C renal. Besides, the growth in the assay on UO-31 renal was 19%; in the assay with TK-10 renal it was 51.4%; with ACHN renal, 22.8%; in the assay with CAKI-1 renal, 17.2%; with A498 renal, -1.13% (active); in the assay on CCRF-CEM leukemia, 10.1%. Further, the growth with MOLT-4 leukemia is 4.38% (active).

For `O=C(/C=C/c1ccccc1Cl)Nc1ncc(Cc2cc(Cl)ccc2Cl)s1`, the growth was 21.7% in the assay with HCT-15 colon; 1.14% (active) in the assay on SNB-75 CNS; 21% in the assay on SNB-19 CNS; 16.6% in the assay on U251 CNS; 39.8% with PC-3 prostate; 25.7% in the assay with SK-MEL-5 melanoma. Besides, the growth in the assay with UACC-62 melanoma is 23.2%; in the assay on LOX IMVI melanoma, 35%; with SK-MEL-28 melanoma, 55.4%; in the assay on SK-MEL-2 melanoma, 30.4%; with EKVX NSCLC, 37.6%; in the assay with SN12C renal, 34.1%. The growth is 48.2% with UO-31 renal; 61.2% in the assay with TK-10 renal; 31.3% in the assay with ACHN renal; 36.6% in the assay with CAKI-1 renal; -16.6% (active) in the assay on A498 renal; 14% with CCRF-CEM leukemia. Further, in the assay on MOLT-4 leukemia, the growth is 24%.

For the molecule `CCCCN1C(=O)/C(=c2\sc3n(c2=O)C2C(NN=3)N(CC)C(=O)N2CC)c2cccc(C)c21` (stereo unspecified), the growth with HCT-15 colon is 14.9%; with SNB-75 CNS, 14.1%; in the assay with SNB-19 CNS it was 39.4%; in the assay on U251 CNS it was 39.1%; with PC-3 prostate, 34.4%; in the assay with SK-MEL-5 melanoma it was 29.6%. Besides, the growth in the assay with UACC-62 melanoma was 38.7%; in the assay on LOX IMVI melanoma, 42.4%; in the assay with SK-MEL-28 melanoma, 68.2%; in the assay with SK-MEL-2 melanoma, 97.6%; in the assay on EKVX NSCLC, 46.6%; in the assay with SN12C renal, 62%. Also, the growth in the assay with UO-31 renal was 54.7%; in the assay with TK-10 renal, 82.9%; in the assay on ACHN renal, 47.2%; in the assay on CAKI-1 renal it was 35.3%; in the assay with A498 renal, 5.04% (active); with CCRF-CEM leukemia, 18.7%. Moreover, the growth with MOLT-4 leukemia is 45.1%.

In the case of `O=C(/C=C/Nc1ccc(S(=O)(=O)Nc2ncccn2)cc1)c1ccc(N=Cc2c(O)[nH]c3ccccc23)cc1`, the growth is 104% in the assay with HCT-15 colon; 102% in the assay with SNB-75 CNS; 112% in the assay on SNB-19 CNS; 103% in the assay on U251 CNS; 101% in the assay on PC-3 prostate; 108% with UACC-62 melanoma. The growth is 102% with LOX IMVI melanoma; 118% in the assay on SK-MEL-28 melanoma; 118% with SK-MEL-2 melanoma; 103% in the assay on EKVX NSCLC; 98.3% in the assay on SN12C renal; 92.4% with UO-31 renal. The growth in the assay on TK-10 renal is 112%; in the assay on ACHN renal, 106%; in the assay on CAKI-1 renal, 94.4%; in the assay on A498 renal, 98.5%; in the assay on CCRF-CEM leukemia, 104%; in the assay on MOLT-4 leukemia it was 109%.

For `N#C/C(=C\c1ccc(-c2ccc(Cl)c(Cl)c2)o1)C(=O)Nc1ncc(Cc2ccc(Cl)cc2)s1`, the growth is 13.5% in the assay with HCT-15 colon; 7.13% (active) in the assay with SNB-75 CNS; 37.8% with SNB-19 CNS; 3.74% (active) in the assay with U251 CNS; 36.7% with PC-3 prostate; 80.4% in the assay with SK-MEL-5 melanoma. Besides, the growth is 48.6% with UACC-62 melanoma; -79.8% (active) in the assay on LOX IMVI melanoma; 18.2% with SK-MEL-28 melanoma; 87.9% in the assay on SK-MEL-2 melanoma; 32.2% in the assay with EKVX NSCLC; 12% in the assay on SN12C renal. Also, the growth with UO-31 renal is 24.9%; in the assay with TK-10 renal, 68.5%; in the assay on ACHN renal, 59.1%; in the assay with CAKI-1 renal, 57.4%; with A498 renal, 40.9%; in the assay on CCRF-CEM leukemia it was 31.9%. Besides, in the assay with MOLT-4 leukemia, the growth is 58.6%.
